The list is not random: actives were taken first. Their share in the collection is about 1.6%.
VLA-4 inh: inhibition in a human VLA-4 binding assay. P13612. VLA-4 expressing cells, ligand binding flow cytometry. inhibition, % (about 7 µM as worked out from the volumes in the protocol). hit rate 0.2% among 330,000
Target sequence (P13612 whole entry, looked up): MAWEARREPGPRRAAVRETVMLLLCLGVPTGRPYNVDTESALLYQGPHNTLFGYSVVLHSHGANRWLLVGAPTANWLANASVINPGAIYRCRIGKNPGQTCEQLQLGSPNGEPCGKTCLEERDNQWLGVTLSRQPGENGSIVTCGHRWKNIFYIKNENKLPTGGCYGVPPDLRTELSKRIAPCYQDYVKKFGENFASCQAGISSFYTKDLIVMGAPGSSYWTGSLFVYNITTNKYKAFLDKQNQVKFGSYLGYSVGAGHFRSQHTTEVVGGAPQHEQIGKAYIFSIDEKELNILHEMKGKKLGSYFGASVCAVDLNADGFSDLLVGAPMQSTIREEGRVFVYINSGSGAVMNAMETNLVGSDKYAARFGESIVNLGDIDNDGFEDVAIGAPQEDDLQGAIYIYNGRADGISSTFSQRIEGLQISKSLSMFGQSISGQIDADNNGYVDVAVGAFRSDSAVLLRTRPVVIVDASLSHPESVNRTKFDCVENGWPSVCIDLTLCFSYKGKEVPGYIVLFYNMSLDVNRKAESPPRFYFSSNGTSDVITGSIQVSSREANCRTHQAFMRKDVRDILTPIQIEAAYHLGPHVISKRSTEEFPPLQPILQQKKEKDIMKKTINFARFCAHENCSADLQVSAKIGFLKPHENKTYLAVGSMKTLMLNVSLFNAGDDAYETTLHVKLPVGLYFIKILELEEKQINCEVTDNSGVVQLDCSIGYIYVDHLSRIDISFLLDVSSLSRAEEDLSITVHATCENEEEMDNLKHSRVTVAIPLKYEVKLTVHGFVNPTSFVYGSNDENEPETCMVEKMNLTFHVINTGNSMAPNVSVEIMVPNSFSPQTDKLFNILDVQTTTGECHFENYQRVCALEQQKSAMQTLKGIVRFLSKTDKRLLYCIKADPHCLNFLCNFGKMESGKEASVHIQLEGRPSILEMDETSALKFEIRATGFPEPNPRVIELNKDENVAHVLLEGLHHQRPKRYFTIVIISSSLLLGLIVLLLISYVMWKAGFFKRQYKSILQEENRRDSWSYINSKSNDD
PKA-R2B activ: activates the human PKA-R2B holoenzyme complex; activation, % at 11.4 µM; AID 504700; hit rate 0.079% among 340,000; PKA-R2B holoenzyme dissociation, Cy5-IP20 fluorescence polarization; R2B truncated from residue 108, S112A mutant; 0% DMSO only, 100% 113 µM cGMP;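 active = activation above a cutoff set at the mean over all compounds plus 3 SD, cut at about 18% in these data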;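 also: higher means more holoenzyme dissociation and a rise in polarization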
CendR NRP1 mod: alters CendR peptide binding to human NRP-1. FAM-RPARPAR peptide binding to NRP-1, fluorescence polarization. inhibition, % at 25 µM. hit rate 0.85% among 360,000. AID 602438;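 active = inhibition or corrected inhibition above about 18%, plus a signal ratio from 0.5 to 1.5, limit read from the data, passing the limit was not always enough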
PKA-R1A act: activates the PKA-R1A holoenzyme complex; hit rate 0.083% among 340,000; PKA-R1A dissociation, Cy5-IP20 fluorescence polarization; scaled: DMSO 0%, 113 µM cGMP 100%; P00514+P68181; activation, % at 11.4 µM;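 active = percent activation above the mean of all tested compounds plus 3 SD, cut at about 19% in these data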;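 also: higher means more PKAc released from R1A so a rise in polarization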
ATG4B inhibitor: blocks human ATG4B protease cleavage of LC3 substrate; Q9Y4P1; ATG4B cleavage of LC3-PLA2, NBD-HPC fluorescence, 1 h; inhibition, % at 8.33 µM; hit rate 0.51% among 340,000; AID 504462; in the data active = inhibition above about 40%
ATG4B conf: ATG4B (human) inhibition, single-dose confirmed | inhibition, % at 8.33 µM | shares compounds with ATG4B inhibitor | AID 504757 | hit rate 92% among 320 | ATG4B protease fluorescent substrate cleavage assay; in the data active = inhibition above about 39%
PLA2 ctr: inhibits human PLA2, flagging false ATG4B inhibitors | purified PLA2, NBD-C6-HPC fluorescence, 45 min | shares compounds with ATG4B inhibitor | inhibition, % at 8.33 µM | hit rate 66% among 1,600 | AID 588402
Hits are given with their value; 0 = inactive; - = no result shown. Rule as the data show it, unless noted: active = inhibition above about 50%; inactive = the rest.

SMILES | VLA-4 inh | PKA-R2B activ | CendR NRP1 mod | PKA-R1A act | ATG4B inhibitor | PLA2 ctr | others
Cc1cccc(C)c1NC(=O)CN1C(=O)S/C(=C\c2cccn2-c2cccc(C(=O)O)c2)C1=O | 0 | 0 | 0 | 0 | 47 | 0
Cc1cccc(-n2c(SCc3ccc(C#N)cc3)nnc2-c2c[nH]c3ccccc23)c1 | 0 | 0 | 0 | 0 | 51 | 59
Cc1ccc(-c2nnc(Nc3ccc(CC(N)=O)cc3)c3ccccc23)cc1 | 0 | 0 | 0 | 0 | 97 | 97
COc1ccc2c(c1)C(c1ccc(C)o1)=NNC(c1ccccc1)=N2 | 0 | 0 | 0 | 0 | 42 | 0 | ATG4B conf=69
NC(=O)Cc1ccc(C(=O)c2ccc(Cl)cc2)s1 | 0 | 0 | 0 | 0 | 57 | 51
O=C(Cn1cnc2c(cnn2-c2ccc(F)cc2)c1=O)N1CCN(c2ccccc2F)CC1 | 0 | 0 | 0 | 0 | 0 | -
COc1ccc(OC)c(CNS(=O)(=O)c2cn(C)cn2)c1 | 0 | 0 | 0 | 0 | 0 | -
CN(C(=O)c1cccc(NC(=O)Cc2cccc(NC(=O)C3CCN(C(=O)CCc4ccccc4)CC3)c2)c1)C1CC1 | - | 0 | 0 | 0 | 0 | -
Cc1ccc(S(=O)(=O)Nc2ccccc2C=Nc2cccc(C)c2C)cc1 | 0 | 0 | 0 | 0 | 57 | 61
Cc1ccc2occ(/C=N/NC(=O)c3ccccc3Br)c(=O)c2c1 | 0 | 0 | 0 | 0 | 0 | -
O=C(c1ccc(Cl)cc1)c1oc2ccccc2c1CS(=O)c1ccccc1 (stereo not drawn) | 0 | 0 | 0 | 0 | 54 | 59
O=C(COC(=O)CNC(=O)c1ccccc1F)Nc1ncc(Cl)cc1Cl | 0 | 0 | 0 | 0 | 0 | -
CC(Sc1ccc(Cl)cc1)C(=O)Nc1ccccc1-c1ccccc1 (stereo not drawn) | 0 | 0 | 0 | 0 | 50 | 0 | ATG4B conf=71
O=C(Nc1nnc(SCc2cccc3ccccc23)s1)C1COc2ccccc2O1 (stereo not drawn) | 0 | 0 | 0 | 0 | 44 | 62
Cc1cc(S(=O)(=O)N2CCN(c3c(C)cccc3C)CC2)ccc1F | 0 | 0 | 0 | 0 | 49 | 52
C#CCOCCOCCOCCNc1nc(N2CCN(C(=O)CCCCCCCCCCNC(=O)[C@H](CO)n3cc(CCCCCN)nn3)CC2)nc(N2CCN(C(=O)CCCCCCCCCCNC(=O)[C@H](CCCN=C(N)N)n3cc(C[C@@H](C)CC)nn3)CC2)n1 | 0 | - | - | - | - | -
COc1ccccc1-c1coc2c(CN3CCCC(C)C3)c(O)ccc2c1=O (stereo not drawn) | 0 | 0 | 0 | 0 | 0 | -
O=C1c2cccc3cccc(c23)C(=O)N1Cc1cccnc1 | 0 | 0 | 0 | 0 | 0 | -
CC(=O)Nc1ccc(S(=O)(=O)N2CCN=C2SCc2ccc(C)cc2)cc1 | 0 | 0 | 0 | 0 | 0 | -
Cc1ccc(-c2cc(C(=O)O)c3sc(N4CCCCC4)nc3n2)cc1 | 0 | 0 | 0 | 0 | 40.2 | 0
N=C1/C(=C/c2cccs2)C(=O)N=C2SN=C(SCc3ccccc3)N12 | 0 | 0 | 0 | 0 | 50 | 62
O=C(Nc1ccccc1)Nc1ccccc1C(=O)NCCCN1CCOCC1 | 0 | 0 | 0 | 0 | 0 | -
O=C(Nc1ccccc1N1CCN(c2ccccc2)CC1)c1ccccc1 | 0 | 0 | 0 | 0 | 44 | 0 | ATG4B conf=62
Fc1ccc(C2CC(c3ccco3)=Nc3ccccc3S2)cc1 (stereo not drawn) | 0 | 0 | 0 | 0 | 46 | 67
CC(O)(c1cccc(F)c1)c1nc(-c2csc3ccccc23)cs1 (stereo not drawn) | - | - | 0 | - | - | -
SMILES | VLA-4 inh | PKA-R2B activ | CendR NRP1 mod | PKA-R1A act | ATG4B inhibitor | PLA2 ctr | others
Cc1nn(-c2ccccc2)c(Cl)c1C(=O)OCC(=O)NCCc1ccc(S(N)(=O)=O)cc1 | - | 0 | 0 | 0 | 0 | -
CCc1nc(N2CCC(C)CC2)c2oc3ccccc3c2n1 | 0 | 0 | 0 | 0 | 57 | 68
O=C1NC[C@@H](CCCCN2C[C@H](Cc3ccc(O)cc3)N(CC3CCCCC3)C(=O)C2=O)N(CCC2CCCCC2)C1=O | - | - | 0 | - | - | -
O=C(O)C[C@H]1c2cc(F)ccc2S(=O)(=O)N1C1CCCC1 | 0 | 0 | 0 | 0 | 0 | -
CCOc1c(Br)cc(C(N)=O)cc1OCc1ccccc1 | 0 | 0 | 0 | 0 | 79 | 80
O=C(O)c1oc2ccccc2c1-n1cccc1 | 0 | 0 | 0 | 0 | 58 | 57
Cc1ccc(NC(=S)NC2CC3CCCC(C2)N3Cc2cccs2)cc1 (stereo not drawn) | 0 | 0 | 0 | 0 | 0 | -
CCN(CC)c1ncnc2c1ncn2[C@H]1CN(Cc2ccccc2)C[C@@H](CO)O1 | - | - | 0 | - | - | -
Cc1nc(SCc2c(F)cccc2Cl)n[nH]1 | 0 | 0 | 0 | 0 | 0 | -
COc1ccccc1NC(=S)N(Cc1ccco1)Cc1cc2cc(C)c(C)cc2[nH]c1=O | 0 | 0 | 0 | 0 | 0 | -
CC(C)Cc1ccc(CN2CCCC(NC(=O)c3ccnn3C)C2)cc1 (stereo not drawn) | 0 | 0 | 0 | 0 | 42 | 0
CCOc1ccc(NC(=O)Cn2cc(C(C)=O)c3ccccc32)cc1 | 0 | 0 | 0 | 0 | 0 | -
Clc1cccc(-c2nnc(SC/C=C/c3ccccc3)n2Cc2ccco2)c1 | 0 | 0 | 0 | 0 | 55 | 56
O=C(Cc1ccc([N+](=O)[O-])cc1)Nc1cccc(C(=O)N2CCOCC2)c1 | 0 | 0 | 0 | 0 | 0 | -
O=C(C1=C(c2ccccc2)C(=O)c2ccccc2C1=O)c1ccccc1 | - | 0 | 0 | 0 | 45 | 51
CC(C)c1ccc(C2NC(=O)c3ccccc3O2)cc1 (stereo not drawn) | 0 | 0 | 0 | 0 | 40.5 | 0
Fc1ccccc1N1CCN(c2ncnc3nc[nH]c23)CC1 | 0 | 0 | 0 | 0 | 0 | -
CCc1nc(N2CCN(C(=O)c3ccco3)CC2)c2c3c(sc2n1)CCCC3 | 0 | 0 | 0 | 0 | 78 | 86
CSC[C@H](NC(=O)COc1cc2c(c3oc(=O)c(C)c(C)c13)CCC(C)(C)O2)C(=O)O | 0 | 0 | 0 | 0 | 0 | -
COC(=O)c1ccc(CSc2nnc(-c3c[nH]c4ccccc34)n2-c2ccccc2)cc1 | 0 | 0 | 0 | 0 | 46 | 67
O=C(COc1ccccc1F)NCCc1ccc2c(c1)OCCO2 | 0 | 0 | 0 | 0 | 0 | -
C/C(CCc1oc2ccccc2c1-c1ccc(C)o1)=N/O | 0 | 0 | 0 | 0 | 61 | 64
c1cncc(-c2nc(NCCCN3CCOCC3)c3c4c(sc3n2)CCC4)c1 | 0 | 0 | 0 | 0 | 40 | 57
Cc1ccc(OCCCN2C(=O)C(=O)c3cccc(C)c32)cc1 | 0 | 0 | 0 | 0 | 0 | -
COc1cc(C(N)=O)cc(Br)c1OCc1ccccc1 | 0 | 0 | 0 | 0 | 70 | 71
CC(C)C[C@H]1CN(CCCC[C@@H]2CNC(=O)C(=O)N2CC2CCCCC2)C(=O)C(=O)N1CCc1ccccc1 | - | - | 0 | - | - | -
COc1ccc(C(CNC(=O)c2oc3c(Cl)cccc3c2C)N2CCCC2)cc1 (stereo not drawn) | 0 | 0 | 0 | 0 | 0 | -
C(=C\c1ccccc1)/CSc1nnc(-c2ccccc2)n1Cc1ccco1 | 0 | 0 | 0 | 0 | 67 | 66

Source: PubChem
